{
  "source": "PubChem BioAssay (Tox21)",
  "note": "Values joined by “and” are separate entries in the source; they are usually repeats but may differ in a detail not shown here. Equal values may be shown once. Records with an inconclusive call do not appear. Where a call stands in place of a potency, no number is given. A structure can be active in one record and inactive in another. Active and inactive are the calls of the source. Calls follow the shape of the dose curve; as a rule, active = well fitted cell-killing curve with a large enough effect in the repeat runs; inconclusive = weak or mixed curves, or effect the other way; inactive = no such curve, though single readings can be large or run the other way. Potency is read from the fitted curve at half-maximal effect.",
  "data": [
    {"assay": "qHTS assay to identify small molecule agonists of the RXR signaling pathway - cell viability counter screen (AID 1159529); also: nearly all actives have a fitted effect of over 50% in size", "details": "RXR-alpha-bla HEK293T viability, CellTiter-Glo, 16 h; series mostly up to 76.8 µM", "description": "National Center for Advancing Translational Sciences [NCATS]\nNIH Chemical Genomics Center [NCGC]\nU.S. Environmental Protection Agency [EPA]\nNational Institutes of Environmental Health Sciences [NIEHS]\nNational Toxicology Program [NTP]\nU.S. Food and Drug Administration [FDA]\nThe Retinoid X receptor (RXR), a nuclear hormone receptor expressed in liver, spleen, placenta, epidermis, central nervous system. These receptors are able to form homo and heterodimers with other nuclear receptors and due to this heterodimerizing ability, RXR functions as master regulators producing diverse physiological effects. Three subtypes of RXR exist; alpha, beta and gamma. Retinoid X receptor alpha (RXR-alpha) has potential roles in metabolic signaling pathways, skin alopecia, dermal cysts, cardiac development, insulin sensitization etc. Therefore screening environmental chemicals on RXR-alpha signaling can be used for the studies focused on such therapeutic applications. For quantification of RXR-alpha ligands signaling, GeneBLAzer RXR alpha-UAS-bla HEK 293T (Life Technologies, Carlsbad, CA) cells containing a beta-lactamase reporter-gene under control of Retinoid X receptor-alpha response element were used to screen Tox21 10K library. The cytotoxicity of the Tox21 compound library against the RXR-alpha HEK 293T cell line was tested in parallel by measuring cell viability using CellTiter-Glo assay (Promega Corporation, Madison, WI) in the same wells.\nTox21 Assay Protocol Summary:\nRXR-alpha HEK 293T cells were dispensed at 2,000 cells/6 uL of assay medium containing 2% charcoal-stripped FBS using a Multidrop Combi (ThermoFisher Scientific, Waltham, MA) dispenser. The assay was performed in black wall/clear-bottom 1536-well plates (Greiner Bio-One North America Inc. Monroe, NC). Tetraoctyl ammonium bromide was used as a positive control in the cytotoxicity screen. After the assay plates were incubated at 37 C and 5% CO2 for 5 hr, 23 nL of compounds dissolved in DMSO, positive control or DMSO only were transferred to the assay plate by a Pintool station (Kalypsys, San Diego, CA). The assay plates were incubated at 37 C and 5% CO2 for 16 hr. One uL of LiveBLAzer B/G FRET substrate (Life Technologies) was added using a Flying Reagent Dispenser (FRD) (Aurora Discovery, San Diego, CA) and the plates were incubated at room temperature for 2 hr. Fluorescence intensity (405 nm excitation, 460/530 nm emission) was measured using an Envision plate reader (PerkinElmer, Shelton, CT). For cytotoxicity, 4 uL/well of CellTiter-Glo reagent was added into the assay plates using an FRD. After 30 min incubation at room temperature, the luminescence intensity was measured using a ViewLux plate reader (PerkinElmer).", "values": [
      {"smiles": "CC(O)CCO", "note": "(stereo not given)", "Potency": "inactive"},
      {"smiles": "S=C1NCCN1", "Potency": "inactive"},
      {"smiles": "c1nc[nH]n1", "Potency": "inactive"},
      {"smiles": "CCCCOCCOP(=O)(OCCOCCCC)OCCOCCCC", "Potency": "inactive"},
      {"smiles": "C#CCOS(=O)OC1CCCCC1Oc1ccc(C(C)(C)C)cc1", "note": "(stereo not given)", "Potency": "27.6 µM (active) and 43.6 µM (active)"},
      {"smiles": "NNC(N)=S", "Potency": "18.1 µM (active)"},
      {"smiles": "CCC(=O)O[C@H]1CC[C@H]2[C@@H]3CCC4=CC(=O)CC[C@]4(C)[C@H]3CC[C@]12C", "Potency": "49 µM (active)"},
      {"smiles": "CCCCNC(=O)n1c(NC(=O)OC)nc2ccccc21", "Potency": "inactive"},
      {"smiles": "Oc1c(Cl)c(Cl)c(Cl)c(Cl)c1Cl", "Potency": "inactive"},
      {"smiles": "CCOc1cc(C=O)ccc1O", "Potency": "inactive"},
      {"smiles": "Clc1nc(Cl)nc(Cl)n1", "Potency": "inactive"},
      {"smiles": "c1ccc(NNc2ccccc2)cc1", "Potency": "inactive"},
      {"smiles": "O=C(Nc1ccc(Br)cc1)c1cc(Br)cc(Br)c1O", "Potency": "24.5 µM (active)"},
      {"smiles": "Nn1cnnc1", "Potency": "inactive"},
      {"smiles": "COC(=O)c1sccc1S(=O)(=O)NC(=O)Nc1nc(C)nc(OC)n1", "Potency": "inactive"},
      {"smiles": "CCCCC(CC)COC(=O)Cl", "note": "(stereo not given)", "Potency": "inactive"},
      {"smiles": "N#Cc1cc(Br)c(O)c(Br)c1", "Potency": "11 µM (active) and 13.3 µM (active)"},
      {"smiles": "O=C(O)C(F)(F)C(F)(F)C(F)(F)C(F)(F)C(F)(F)C(F)(F)C(F)(F)F", "Potency": "inactive"},
      {"smiles": "CCCCC(CC)COC(=O)c1ccc(C(=O)OCC(CC)CCCC)c(C(=O)OCC(CC)CCCC)c1", "note": "(stereo not given)", "Potency": "inactive"},
      {"smiles": "O=P(O)(O)CCCl", "Potency": "inactive"},
      {"smiles": "CCN(CC)C(=O)SCc1ccc(Cl)cc1", "Potency": "inactive"},
      {"smiles": "Cc1ccc(N)c(N)c1", "Potency": "inactive"},
      {"smiles": "O=S(=O)(Oc1ccc(Cl)cc1)c1ccc(Cl)cc1", "Potency": "inactive"},
      {"smiles": "COc1ccc(C=O)cc1", "Potency": "inactive"},
      {"smiles": "CN(C)C(=O)Nc1ccc(Cl)cc1", "Potency": "inactive"},
      {"smiles": "CCc1cccc(CC)c1N(COC)C(=O)CCl", "Potency": "inactive"},
      {"smiles": "Nc1ccc(Cl)cc1N", "Potency": "inactive"},
      {"smiles": "C#C[C@]1(O)CC[C@H]2[C@@H]3CCC4=CC(=O)CC[C@]4(C)[C@H]3CC[C@@]21C", "Potency": "inactive"},
      {"smiles": "NC(=S)Nc1ccccc1", "Potency": "25 µM (active) and inactive"},
      {"smiles": "Nc1ccc(-c2ccc(N)c(N)c2)cc1N", "Potency": "inactive"},
      {"smiles": "Nc1ccc(Cl)c(Cl)c1", "Potency": "inactive"},
      {"smiles": "Oc1cc(Cl)ccc1Oc1ccc(Cl)cc1Cl", "Potency": "17.8 µM (active)"},
      {"smiles": "COP(=S)(OC)Oc1ccc([N+](=O)[O-])cc1", "Potency": "inactive"},
      {"smiles": "CCOC(=O)C(C)OC(=O)c1cc(Oc2ccc(C(F)(F)F)cc2Cl)ccc1[N+](=O)[O-]", "note": "(stereo not given)", "Potency": "inactive"},
      {"smiles": "CCOc1cc(Oc2ccc(C(F)(F)F)cc2Cl)ccc1[N+](=O)[O-]", "Potency": "inactive"},
      {"smiles": "CC(C)(c1cc(Cl)c(O)c(Cl)c1)c1cc(Cl)c(O)c(Cl)c1", "Potency": "inactive"},
      {"smiles": "O=[N+]([O-])c1cccc2ccccc12", "Potency": "inactive"},
      {"smiles": "c1ccc(N=Nc2ccccc2)cc1", "Potency": "inactive"},
      {"smiles": "C=C(C)C(=O)OCC1CO1", "note": "(stereo not given)", "Potency": "inactive"},
      {"smiles": "Oc1cc(Cl)ccc1Cl", "Potency": "inactive"}
    ]}
  ]
}
